Several values for one entry are separate records, joined by “and”; a condition that tells them apart may be missing. Identical values can stand only once. Compounds without any hit were thinned out: in the full panel of roughly 83,000, 20% have a hit.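 Step 1: grow cells in 96-well plates. Step 2: add test compound at a single concentration. Step 3: incubate 48 h. Step 4: record percent growth.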 Activity calls are given as the source filed them. How the source made its calls: active means growth percent below 10; inactive means the rest.
Key:
Experiment in all cases: NCI-60 one-dose screen, 48 h (100 = growth as untreated, 0 = no growth, -100 = all killed)
[1] = system: SR leukemia; conditions: 10 µM unless noted
[2] = system: RPMI-8226 leukemia
[3] = system: OVCAR-8 ovarian
[4] = system: OVCAR-5 ovarian
[5] = system: OVCAR-4 ovarian
[6] = system: SK-OV-3 ovarian; conditions: 10 µM unless noted
[7] = system: IGROV1 ovarian
[8] = system: OVCAR-3 ovarian
[9] = system: HS 578T breast
[10] = system: NCI/ADR-RES ovarian

Measured: growth

N#CC(=S)Nc1ccc(Cl)c(Cl)c1
inactive: [2]; 10 µM unless noted 19.7% | [3]; 10 µM unless noted 10.1% | [4]; 10 µM unless noted 11% | [5]; 10 µM unless noted 22.6% | [7]; 10 µM unless noted 19.5%
active: [1] 9.44% | [6] 7.19% | [8]; 10 µM unless noted 7.39% | [9]; 10 µM unless noted -7.34% | [10]; 10 µM unless noted 7.44%

CCOC(=O)C(N)Cc1cc(I)c(O)c(I)c1 (configuration not stated)
inactive: [1] 89.3% and 104% | [2]; 10 µM unless noted 96.4% and 107% | [3]; 10 µM unless noted 110% and 104% | [4]; 10 µM unless noted 109% and 107% | [5]; 10 µM unless noted 108% and 107% | [6] 107% and 96.6% | [7]; 10 µM unless noted 115% and 104% | [8]; 10 µM unless noted 113% and 102% | [9]; 10 µM unless noted 107% | [10]; 10 µM unless noted 98.8% and 101%

Oc1ccc(O)c(-c2ccccc2)c1
active: [1] 4.96%
inactive: [2]; 10 µM unless noted 42% | [3]; 10 µM unless noted 62.9% | [4]; 10 µM unless noted 102% | [5]; 10 µM unless noted 53.8% | [6] 83.3% | [7]; 10 µM unless noted 47% | [8]; 10 µM unless noted 20.5% | [9]; 10 µM unless noted 76.5% | [10]; 10 µM unless noted 50.6%

CC(C)(C)C1=CC(=O)C(C(C)(C)C)=CC1=O
inactive: [1] 78.9% and 97% | [2]; 10 µM unless noted 86.9% and 102% | [3]; 10 µM unless noted 91.5% and 96.5% | [4]; 10 µM unless noted 109% | [5]; 10 µM unless noted 93.3% and 118% | [6] 93.6% and 102% | [7]; 10 µM unless noted 95.5% and 110% | [8]; 10 µM unless noted 111% and 110% | [9]; 10 µM unless noted 104% | [10]; 10 µM unless noted 108%

S=c1nn[nH]n1C1CCCCC1
inactive: [1] 101% | [2]; 10 µM unless noted 109% | [3]; 10 µM unless noted 95.4% | [4]; 10 µM unless noted 117% | [5]; 10 µM unless noted 109% | [6] 137% | [7]; 10 µM unless noted 104% | [8]; 10 µM unless noted 104% | [9]; 10 µM unless noted 95.7% | [10]; 10 µM unless noted 112%

N=C(N=C(N)N)N1CCOCC1
inactive: [1] 103% | [2]; 10 µM unless noted 113% and 107% | [3]; 10 µM unless noted 105% and 106% | [4]; 10 µM unless noted 99.3% | [5]; 10 µM unless noted 95.4% and 108% | [6] 101% and 104% | [7]; 10 µM unless noted 100% and 109% | [8]; 10 µM unless noted 114% and 107% | [9]; 10 µM unless noted 105% and 100% | [10]; 10 µM unless noted 105% and 98.8%

CCN(C)c1ccccc1
inactive: [1] 93.3% | [2]; 10 µM unless noted 104% | [3]; 10 µM unless noted 98.2% | [4]; 10 µM unless noted 115% | [5]; 10 µM unless noted 109% | [6] 89.6% | [7]; 10 µM unless noted 113% | [8]; 10 µM unless noted 108% | [9]; 10 µM unless noted 96.2% | [10]; 10 µM unless noted 97.3%

O=c1ccn2c(n1)OC1CC2OC1COC(c1ccccc1)(c1ccccc1)c1ccccc1 (configuration not stated)
inactive: [1] 46.1% [100 µM] | [2]; 10 µM 106% | [2]; 100 µM 58.2% | [3]; 10 µM 98.7% | [3]; 100 µM 84.6% | [4]; 10 µM 102% | [4]; 100 µM 101% | [5]; 10 µM 110% | [5]; 100 µM 84.7% | [7]; 10 µM 115% | [7]; 100 µM 85.4% | [8]; 10 µM 126% | [8]; 100 µM 102% | [9]; 10 µM 121% | [9]; 100 µM 95.1% | [10]; 10 µM 112% | [10]; 100 µM 103%

CN(C)c1ccc(C(=N)c2ccc(N(C)C)cc2)cc1
active: [8]; 10 µM unless noted -9.34% and 2.49% | [10]; 10 µM unless noted 0.0366% and 2.94%
inactive: [1] 19.9% and 10.4% | [2]; 10 µM unless noted 30.6% and 25.1% | [3]; 10 µM unless noted 31.5% and 31.2% | [4]; 10 µM unless noted 68.1% and 65.4% | [5]; 10 µM unless noted 57.8% and 34.9% | [6] 31.1% and 31.6% | [7]; 10 µM unless noted 35.2% and 46% | [9]; 10 µM unless noted 16% and 40.5%

CN(C)C(=S)N(C)C
inactive: [1] 94.9% | [2]; 10 µM unless noted 98.2% | [3]; 10 µM unless noted 109% | [4]; 10 µM unless noted 105% | [5]; 10 µM unless noted 101% | [6] 99.7% | [7]; 10 µM unless noted 153% | [8]; 10 µM unless noted 107% | [9]; 10 µM unless noted 157% | [10]; 10 µM unless noted 102%

CCOP(C)(=O)/C(Cc1ccc(OC)c(OC)c1)=N\O (configuration not stated)
inactive: [1] 105% | [2]; 10 µM unless noted 99.3% | [3]; 10 µM unless noted 114% | [4]; 10 µM unless noted 96.6% | [5]; 10 µM unless noted 107% | [6] 115% | [7]; 10 µM unless noted 104% | [8]; 10 µM unless noted 111% | [9]; 10 µM unless noted 94.9% | [10]; 10 µM unless noted 95.7%

From PubChem BioAssay (NCI)
